This is an account of results in PubChem BioAssay (Tox21).

SMILES strings stand for the structures. Results filed as inconclusive are left out. Entries that show only a call come without a potency. Values without a mark were called inactive. Activity calls are given as the source filed them. Calls follow the shape of the dose curve; as a rule, active = well fitted activation curve with a large enough effect in the signal ratio in the repeat runs (not every such curve was filed as active); inconclusive = weak or mixed curves; inactive = flat fitted curve, though single readings scatter; the % refers to the signal ratio.

A short description of the assay: p53 small molecule agonists, cell-based qHTS assay (AID 1963582). The conditions noted are these: HCT-116 p53RE-bla reporter, beta-lactamase FRET ratio, 16 h; series mostly up to 66 µM. In outline:
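Cells carrying a p53-responsive bla reporter are treated with test compounds for 16 h at 37 C; beta-lactamase activity is then detected with LiveBLAzer B/G FRET substrate after 2 h at room temperature.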
A general note: In qHTS, concentration-response curves come from the screen itself.
With `CC(C)OCC1CO1` (stereo not given), the Potency entry was “inactive”.
Turning to `CCCCCCC(CO)CCCC` (stereo not given), the Potency entry was “inactive”.
`S=C(SSSSSSC(=S)N1CCCCC1)N1CCCCC1`: the activation was -6.37% [at 13.5 µM].
With `CO[Si](CCCS)(OC)OC`, the Potency entry is “inactive”.
The same measure, in the same setting: with `O=C(CCCN1CCC(O)(c2ccc(Br)cc2)CC1)c1ccc(F)cc1` the entry was “inactive”; with `CC(C)OC(=O)C(C(=O)OC(C)C)=C1SC=CS1`, “inactive”.
As to `O=S(O)O`, the activation is 0.538% [at 13.5 µM].
On to `COc1cc(C(=O)NS(=O)(=O)c2ccccc2C)ccc1Cc1cn(C)c2ccc(NC(=O)OC3CCCC3)cc12`, for which the Potency entry was “inactive”.
With `O=C1O[C@@H]2[C@@H](O)[C@H](O)O[C@@H]2[C@H]1O`, the Potency entry is “inactive”.
Still for that read-out and setting: under `CCc1ccc(CC)cc1` stands “inactive”.
Regarding `CCCCNc1ccc(NCCCC)c2c1C(=O)c1ccccc1C2=O`, the activation was 7.46% [at 13.5 µM].
As to `Clc1cc(Cl)c(-c2c(Cl)c(Cl)cc(Cl)c2Cl)cc1Cl`, the Potency result was “inactive”.
As to `CC(=O)N(CC(O)CN(C(C)=O)c1c(I)c(C(=O)NCC(O)CO)c(I)c(C(=O)NCC(O)CO)c1I)c1c(I)c(C(=O)NCC(O)CO)c(I)c(C(=O)NCC(O)CO)c1I` (stereo not given), the Potency entry was “inactive”.
Turning to `CCCCCCCCCCCCS(=O)(=O)Cl`, the activation was -3.88% [at 13.5 µM].
As to `CCc1cc(Cc2cc(CC)cc(C(C)(C)C)c2O)c(O)c(C(C)(C)C)c1`, the Potency result was “inactive”.
On the same count and under the same terms, under `CCC1=C(C)CN(C(=O)NCCc2ccc(S(=O)(=O)NC(=O)NC3CCC(C)CC3)cc2)C1=O` (stereo not given) stands “inactive”.
On the same count and under the same terms, under `OCC(CO)(CO)COCC(CO)(CO)CO` stands “inactive”; under `OCc1ccccn1`, “inactive”.
Still for that read-out and setting: with `CCCCC` the entry was “inactive”.
Consider `Cc1ccc2c(c1)c1c3n2CCNC3CCC1` (stereo not given), for which the Potency entry is “inactive”.
